# Legend:
# [1] = molecular target: Sphingosine kinase 1 (Homo sapiens) (UniProt Q9NYA1); conditions: at 1 µM;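 further: mean SPHK1 inhibition value reported from the GSK PKIS kinase panel screen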
# [2] = molecular target: T1, Sphingosine kinase 2 (Homo sapiens) (UniProt Q9NRA0); conditions: at 0.1 µM
# T1 sequence (whole entry): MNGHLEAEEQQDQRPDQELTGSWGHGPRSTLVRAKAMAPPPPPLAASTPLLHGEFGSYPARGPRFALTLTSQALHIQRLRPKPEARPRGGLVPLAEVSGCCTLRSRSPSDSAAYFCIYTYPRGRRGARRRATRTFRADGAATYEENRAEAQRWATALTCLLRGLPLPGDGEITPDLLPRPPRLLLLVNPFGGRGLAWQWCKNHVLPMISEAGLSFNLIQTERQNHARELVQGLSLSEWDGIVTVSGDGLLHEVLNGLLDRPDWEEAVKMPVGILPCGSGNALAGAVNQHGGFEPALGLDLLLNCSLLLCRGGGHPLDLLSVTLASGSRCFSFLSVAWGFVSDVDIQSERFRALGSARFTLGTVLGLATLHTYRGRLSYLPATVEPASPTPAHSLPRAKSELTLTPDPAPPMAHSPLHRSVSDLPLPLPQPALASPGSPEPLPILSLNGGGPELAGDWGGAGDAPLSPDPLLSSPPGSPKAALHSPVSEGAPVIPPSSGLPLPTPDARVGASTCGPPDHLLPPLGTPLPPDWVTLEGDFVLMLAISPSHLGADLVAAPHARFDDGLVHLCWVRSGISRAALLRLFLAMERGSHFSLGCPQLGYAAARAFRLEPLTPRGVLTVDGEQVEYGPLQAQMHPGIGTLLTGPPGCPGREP
# [3] = molecular target: T1, Sphingosine kinase 2 (Homo sapiens); conditions: at 1 µM
# [4] = molecular target: Casein kinase II subunit alpha (Homo sapiens) (UniProt P68400); conditions: at 0.1 µM
# [5] = molecular target: Casein kinase II subunit alpha (Homo sapiens) (UniProt P68400); conditions: at 1 µM
# [6] = molecular target: T2, Inhibitor of nuclear factor kappa-B kinase subunit alpha (Homo sapiens) (UniProt O15111); conditions: at 0.1 µM
# T2 sequence (whole entry): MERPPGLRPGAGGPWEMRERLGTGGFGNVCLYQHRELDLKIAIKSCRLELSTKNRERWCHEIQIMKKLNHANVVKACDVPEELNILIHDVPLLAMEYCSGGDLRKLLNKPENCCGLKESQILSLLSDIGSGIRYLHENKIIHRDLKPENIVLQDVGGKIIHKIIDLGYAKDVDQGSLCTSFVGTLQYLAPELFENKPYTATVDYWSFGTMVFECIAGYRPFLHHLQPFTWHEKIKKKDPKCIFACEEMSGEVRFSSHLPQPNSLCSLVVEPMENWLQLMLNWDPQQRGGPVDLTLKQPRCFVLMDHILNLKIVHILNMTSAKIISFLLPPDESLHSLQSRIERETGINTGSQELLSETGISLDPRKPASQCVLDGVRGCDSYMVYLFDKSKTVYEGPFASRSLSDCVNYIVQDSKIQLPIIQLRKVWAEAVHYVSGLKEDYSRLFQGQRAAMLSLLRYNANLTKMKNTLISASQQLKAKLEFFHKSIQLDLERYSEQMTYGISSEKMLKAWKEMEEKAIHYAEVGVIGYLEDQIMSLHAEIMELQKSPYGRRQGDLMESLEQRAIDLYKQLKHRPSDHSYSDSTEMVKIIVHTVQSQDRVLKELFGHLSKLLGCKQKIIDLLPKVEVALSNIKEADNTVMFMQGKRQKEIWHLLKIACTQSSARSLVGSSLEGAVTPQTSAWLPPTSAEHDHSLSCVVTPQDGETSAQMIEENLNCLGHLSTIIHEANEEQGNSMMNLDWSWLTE
# [7] = molecular target: T2, Inhibitor of nuclear factor kappa-B kinase subunit alpha (Homo sapiens); conditions: at 1 µM
# [8] = molecular target: T3, Inhibitor of nuclear factor kappa-B kinase subunit beta (Homo sapiens) (UniProt O14920); conditions: at 0.1 µM
# T3 sequence (whole entry): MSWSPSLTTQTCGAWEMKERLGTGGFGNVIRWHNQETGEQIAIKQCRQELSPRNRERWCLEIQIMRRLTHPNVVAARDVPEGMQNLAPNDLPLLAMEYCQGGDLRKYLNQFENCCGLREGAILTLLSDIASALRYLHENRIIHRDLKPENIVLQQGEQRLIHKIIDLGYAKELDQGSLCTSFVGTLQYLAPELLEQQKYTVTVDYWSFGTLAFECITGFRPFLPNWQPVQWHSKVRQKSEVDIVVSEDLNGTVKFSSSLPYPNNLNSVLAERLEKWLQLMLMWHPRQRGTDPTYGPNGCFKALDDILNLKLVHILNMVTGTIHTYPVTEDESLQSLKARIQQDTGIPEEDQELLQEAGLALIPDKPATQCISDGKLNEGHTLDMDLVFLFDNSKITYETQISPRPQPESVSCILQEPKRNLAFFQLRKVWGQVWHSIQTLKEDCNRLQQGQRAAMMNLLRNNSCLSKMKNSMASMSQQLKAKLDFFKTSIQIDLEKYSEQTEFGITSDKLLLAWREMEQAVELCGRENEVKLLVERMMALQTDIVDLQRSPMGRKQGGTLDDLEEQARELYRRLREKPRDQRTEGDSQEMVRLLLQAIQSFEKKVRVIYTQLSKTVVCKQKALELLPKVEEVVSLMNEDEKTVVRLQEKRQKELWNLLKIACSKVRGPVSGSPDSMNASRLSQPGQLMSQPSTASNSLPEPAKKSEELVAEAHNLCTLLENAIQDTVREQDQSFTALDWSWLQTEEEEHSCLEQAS
# [9] = molecular target: T3, Inhibitor of nuclear factor kappa-B kinase subunit beta (Homo sapiens); conditions: at 1 µM
# [10] = molecular target: T4, Inhibitor of nuclear factor kappa-B kinase subunit epsilon (Homo sapiens) (UniProt Q14164); conditions: at 0.1 µM;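 further: mean inhibition of IKKε reported, from the GSK PKIS dataset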
# T4 sequence (whole entry): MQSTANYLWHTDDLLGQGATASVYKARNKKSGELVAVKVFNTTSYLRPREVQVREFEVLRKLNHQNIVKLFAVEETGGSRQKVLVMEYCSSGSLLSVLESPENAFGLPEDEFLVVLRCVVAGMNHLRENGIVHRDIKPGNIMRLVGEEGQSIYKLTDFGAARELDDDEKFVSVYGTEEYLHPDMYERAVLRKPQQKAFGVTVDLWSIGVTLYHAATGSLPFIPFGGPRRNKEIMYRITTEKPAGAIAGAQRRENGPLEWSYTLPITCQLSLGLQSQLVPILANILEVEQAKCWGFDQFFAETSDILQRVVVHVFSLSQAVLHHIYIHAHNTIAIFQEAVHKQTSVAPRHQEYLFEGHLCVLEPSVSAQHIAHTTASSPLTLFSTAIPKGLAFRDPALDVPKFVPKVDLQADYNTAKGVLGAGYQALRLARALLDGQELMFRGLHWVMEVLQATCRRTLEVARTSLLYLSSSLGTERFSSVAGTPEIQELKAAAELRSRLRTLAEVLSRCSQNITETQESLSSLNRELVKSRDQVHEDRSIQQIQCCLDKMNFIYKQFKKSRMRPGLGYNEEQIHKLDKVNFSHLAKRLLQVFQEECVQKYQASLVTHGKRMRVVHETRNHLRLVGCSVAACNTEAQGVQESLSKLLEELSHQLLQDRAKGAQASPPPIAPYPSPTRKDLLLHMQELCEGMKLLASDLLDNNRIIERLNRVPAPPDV
# Sequence of Casein kinase II subunit alpha (Homo sapiens) (P68400 whole entry, looked up): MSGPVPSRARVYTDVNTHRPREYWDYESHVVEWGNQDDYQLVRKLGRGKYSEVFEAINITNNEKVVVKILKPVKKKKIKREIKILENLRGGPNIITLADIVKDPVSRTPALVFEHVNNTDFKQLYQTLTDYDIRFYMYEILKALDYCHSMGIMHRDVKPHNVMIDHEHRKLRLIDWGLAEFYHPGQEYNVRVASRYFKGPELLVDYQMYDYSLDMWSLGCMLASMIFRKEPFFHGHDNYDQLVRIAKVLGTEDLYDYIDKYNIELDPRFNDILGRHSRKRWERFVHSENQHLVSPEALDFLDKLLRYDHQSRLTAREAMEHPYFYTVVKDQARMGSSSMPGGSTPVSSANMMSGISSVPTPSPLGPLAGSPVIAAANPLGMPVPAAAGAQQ
# Sequence of Sphingosine kinase 1 (Homo sapiens) (Q9NYA1 whole entry): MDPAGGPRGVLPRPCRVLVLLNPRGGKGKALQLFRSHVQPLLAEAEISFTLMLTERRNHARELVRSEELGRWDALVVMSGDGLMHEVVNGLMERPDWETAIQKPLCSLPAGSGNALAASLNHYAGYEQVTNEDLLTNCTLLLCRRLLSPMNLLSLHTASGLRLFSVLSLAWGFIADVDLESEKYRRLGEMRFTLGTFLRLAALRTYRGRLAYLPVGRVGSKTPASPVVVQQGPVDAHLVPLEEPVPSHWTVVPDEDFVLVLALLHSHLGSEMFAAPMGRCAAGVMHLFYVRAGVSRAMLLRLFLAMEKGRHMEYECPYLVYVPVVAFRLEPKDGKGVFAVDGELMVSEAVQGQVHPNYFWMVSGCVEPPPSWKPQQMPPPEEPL
structure (smiles),measurement,setting,value
Fc1ccc(-c2ncn(C3CCNCC3)c2-c2ccnc(Oc3ccc(F)c(F)c3)n2)cc1,inhibition,[1],-0.78%
same,inhibition,[2],1.4%
same,inhibition,[3],-2.94%
same,inhibition,[4],1.69%
same,inhibition,[5],3.12%
same,inhibition,[6],-1.24%
same,inhibition,[7],3.68%
same,inhibition,[8],6.9%
same,inhibition,[9],5.72%
same,inhibition,[10],6.6%
